In PubChem BioAssay (NCI):
This is part of a sample that, as a whole, favours compounds with a hit. Of some 79,000 tested, about 15% had one in any assay. Values without a mark were called inactive. Activity calls are given as the source filed them. No stated cut-off is given here; in the data, active means growth inhibition above about 70%; inactive means the rest.

Test: NCI Yeast Anticancer Drug Screen. Data for the sgs1 mgt1 strain (AID 161);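 further: 0% = growth of cultures given vehicle only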
Conditions: S. cerevisiae sgs1 mgt1 strain, at 50.0 µM, hits give high values
Protocol: Growth inhibition of yeast strains with defined genetic alterations is measured as a screen for potential anti-cancer activity. Selected strains with alterations in DNA damage repair or cell cycle control were exposed to compounds and growth inhibition was measured relative to vehicle treated controls. The strain used in this assay is sgs1 mgt1

Question: With CCO/C=C1\SC(=S)N(c2cccc(C)c2)C1=O as the compound, how does the growth inhibition read?
Answer: 1.25%

Question: Which growth inhibition does the source give for CC(C)CCOC(=O)c1ccccc1 here?
Answer: -34.1%

Question: Which growth inhibition does the source give for Cc1ccc(S(=O)(=O)O)c(C)c1 here?
Answer: 14.4%

Question: With O=[N+]([O-])c1ccc(O)c(S(=O)(=O)O)c1 as the compound, how does the growth inhibition read?
Answer: 7.65%

Question: For O=c1c2ccccc2c(Br)c(Br)c2ccccc12, which growth inhibition is on record?
Answer: 15.6%

Question: With COC(=O)Nc1cccc(Cl)c1OC as the compound, how does the growth inhibition read?
Answer: 0.45%

Question: Which growth inhibition does the source give for CCC/C=C(/C(C)=O)C(=O)OCC here?
Answer: -7%

Question: Which growth inhibition does the source give for Nc1ccc(CC(=O)O)c(N)c1 here?
Answer: -4.6%

Question: Which growth inhibition does the source give for Cc1ccccc1N=C(c1ccccc1)C1C(=O)c2ccccc2C1=O here?
Answer: 42.2%

Question: For O=C1Cc2ccccc2C(=O)O1, which growth inhibition is on record?
Answer: 1.95%

Question: With Cc1cccc(C(=O)N(C(C)C)C(C)C)c1 as the compound, how does the growth inhibition read?
Answer: -4.25%

Question: Which growth inhibition does the source give for Oc1ccccc1-c1nnco1 here?
Answer: 0.35%

Question: Which growth inhibition does the source give for O=C1C=CC(=O)N1c1ccc(I)cc1Cl here?
Answer: 44.1%

Question: Which growth inhibition does the source give for COc1ccc2c(NCCCCCCCCNc3c4ccccc4nc4cc(OC)ccc34)c3ccccc3nc2c1 here?
Answer: 91.8% (active)

Question: For C=CC(O)CCC (stereo not given), which growth inhibition is on record?
Answer: -16.8%

Question: With CC(C)C1CCCCC1O (stereo not given) as the compound, how does the growth inhibition read?
Answer: -11.5%

Question: With Oc1ccccc1O as the compound, how does the growth inhibition read?
Answer: 8.85%

Question: With c1ccc(CN2COc3c(ccc4c3OCN(Cc3ccccc3)C4)C2)cc1 as the compound, how does the growth inhibition read?
Answer: 23.1%

Question: Which growth inhibition does the source give for Cc1ccc(C(O)C2CC2)cc1 (stereo not given) here?
Answer: -23.1%

Question: For O=C(O)CSCSCC(=O)O, which growth inhibition is on record?
Answer: -8.8%

Question: For O/N=C/c1ccc(O)cc1O, which growth inhibition is on record?
Answer: -32.1%

Question: With CCN(CC)CCCC(C)Nc1ccnc(/C=C/c2ccc(Cl)cc2)c1 (stereo not given) as the compound, how does the growth inhibition read?
Answer: -16.1%

Question: Which growth inhibition does the source give for COC(=O)/C=C1\Sc2cc(F)ccc2NC1=O here?
Answer: 13.9%

Question: Which growth inhibition does the source give for O=C(O)c1ccc(S(=O)(=O)O)cc1 here?
Answer: 0.45%

Question: For N=c1c(C(=O)OCc2ccccc2)ncc(CCl)n1O, which growth inhibition is on record?
Answer: 72.2% (active)

Question: With C#CC(C)(O)c1ccc(Cl)cc1 (stereo not given) as the compound, how does the growth inhibition read?
Answer: 8.7%

Question: With O=C1N(C[P+](c2ccccc2)(c2ccccc2)c2ccccc2)CCCN1C[P+](c1ccccc1)(c1ccccc1)c1ccccc1 as the compound, how does the growth inhibition read?
Answer: 3.55%

Question: Which growth inhibition does the source give for CCOC(=O)c1[nH]c(C)c(C(=O)O)c1C here?
Answer: 0.2%

Question: Which growth inhibition does the source give for CCCC1(c2ccccc2)NC(=O)NC1=O (stereo not given) here?
Answer: -6.1%

Question: With C/C(=N\O)C1(O)CCCCC1 as the compound, how does the growth inhibition read?
Answer: 8%

Question: With CC(=O)c1ccc(N=C(C#N)C2=C(O)c3ccccc3C2=O)cc1 as the compound, how does the growth inhibition read?
Answer: 25.8%

Question: With CC(=O)N(C)c1ccc([N+](=O)[O-])cc1 as the compound, how does the growth inhibition read?
Answer: 21.2%

Question: Which growth inhibition does the source give for CCOC(=O)c1ccc(NC(=S)P(=O)(c2ccccc2)c2ccccc2)cc1 here?
Answer: 42.8%

Question: With CC(C)=NNc1ccc([N+](=O)[O-])cc1[N+](=O)[O-] as the compound, how does the growth inhibition read?
Answer: 8.3%

Question: With O=C(Nc1ccccc1C(=O)NCC1CC1)c1cccs1 as the compound, how does the growth inhibition read?
Answer: 3.4%

Question: With CCc1ccc(/C(C#N)=C/C=C/c2ccccc2)cc1 as the compound, how does the growth inhibition read?
Answer: 20.6%

Question: Which growth inhibition does the source give for O=C(Nc1cccc(NC(=O)Nc2cc(C(F)(F)F)ccc2Cl)c1)Nc1cc(C(F)(F)F)ccc1Cl here?
Answer: 9.55%

Question: For N#CCc1ccc([N+](=O)[O-])cc1, which growth inhibition is on record?
Answer: -13.5%

Question: For CN(C)c1ccc2nc3ccc(=N)cc-3sc2c1, which growth inhibition is on record?
Answer: 18.6%

Question: With Cc1ccc(C)n1-c1ccsc1C(=O)NNC(=O)C(Cl)Cl as the compound, how does the growth inhibition read?
Answer: 24.8%
